The record followed here is PubChem BioAssay AID2098 (Broad Institute, 2009).

Among all 300,000 compounds or so, about 2,300 (0.77%) were called active. This excerpt belongs to a sample that is enriched for actives. Values without a mark were called inactive.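 The calls were made as follows: active = more than half of replicate wells show activity change below -50%, luminescence cut by over half; inconclusive = some wells, but at most half, below -50%; inactive = no replicate well below -50%.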

The test can be described thus: HSF1 inhibitors in luciferase reporter cells, primary screen, cell-based, NIH3T3, luminescence (AID 2098).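 Also: luciferase reports HSF-1 transcriptional activity via heat shock element; 0% = median of DMSO wells and -100% = zero luminescence signal.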 Particulars: NIH3T3-HGL HSE-luciferase, MG132-induced, luminescence 8 h; stronger effect = lower value; screened at 7.5 µM (by protocol). (Reporter assays use an easily measured gene product as a stand-in for the process of interest.)
As to `NS(=O)(=O)c1ccc(CCNc2nc(C(F)(F)F)nc3ccccc23)cc1`, the activity change, negative = inhibition is -2.88%.
As for `CSc1nsc(NC(=O)Nc2ccccc2)n1`, the figure is 4.05%; as for `COc1ccc(NC(=O)c2cc(-c3ccc(C)cc3)on2)cc1`, -1.83%; as for `COc1cc(C2C(C(=O)c3cccs3)=C(O)C(=O)N2CCN2CCOCC2)ccc1OCCC(C)C` (configuration not stated), -1.71%.
As for `Cc1cc(Br)ccc1NC(=O)CN(C)C(=O)CN1C(=O)NC2(CCCC2)C1=O`, the figure is -4.3%; as for `COc1ccc(Nc2ncnc3ccc(Br)cc23)c(OC)c1`, -71.5% (active); as for `CCCc1cc(=O)[nH]c2nnc(SCC(=O)Nc3nnc(SCC)s3)n12`, -2.82%.
As for `CCOc1cc(C(=O)Nc2ncccn2)cc(OCC)c1OCC`, the figure is -4.41%; as for `CCC(=O)c1ccc(OCC(=O)OCC(=O)NC2CCCCCC2)cc1`, -9.22%.
In the case of `COc1cc(SC)ccc1C(=O)Nc1cc(C)ccn1`, the activity change, negative = inhibition was 28.6%.
In the case of `CCCc1nc(-c2ccccc2O)n(-c2ccccc2)n1` it was -81.9% (active).
As for `CC12CCC(=O)N1C(C(=O)NCCN1C(=O)S/C(=C\c3ccccc3F)C1=O)CS2` (configuration not stated), the figure is -0.188%; as for `CCN(CC)c1ccc(NC(=O)c2ccc(=O)[nH]c2)cc1S(=O)(=O)Nc1ccc(OC)cc1`, 2.04%; as for `O=C(c1ccccc1)c1ccc(OCC(O)CN2CCCC2)cc1` (configuration not stated), -61.3% (active).
In the case of `O=C(NC1CCCCC1)c1cc([N+](=O)[O-])ccc1N1CCOCC1` it was 0.205%.
For `Oc1c(C(c2ccccn2)N2CCOCC2)ccc2cccnc12` (configuration not stated), the activity change, negative = inhibition is 39.3%.
With `CCSc1ncc(Cl)c(C(=O)Nc2cc(C)ccc2C)n1`, the activity change, negative = inhibition was 3.48%.
With `COc1ccccc1NC(=O)C(C)OC(=O)CC1CCCC1` (configuration not stated), the activity change, negative = inhibition is -4.1%.
Turning to `CCN(CC)CCNC(=O)CCCCCn1c(=O)[nH]c2cc(C(=O)OC)ccc2c1=O`, the activity change, negative = inhibition was -8.49%.
Take `COCCN(C(=O)COC(=O)Cc1cccc(OC)c1)c1c(N)n(Cc2ccccc2)c(=O)[nH]c1=O`: the activity change, negative = inhibition is -2.09%.
In the case of `COc1ccc(C(C)NC(=S)NC2CCCCC2)cc1OC` (configuration not stated) it was -74.6% (active); in that of `CCOC(=O)c1c(C)[nH]c2c1-c1ccccc1C(=O)C2=O`, -91.5% (active); in that of `CCN(CC(=O)NCc1ccco1)S(=O)(=O)c1ccc(F)cc1`, -5.85%.
For the molecule `Cc1ccc(NC(=O)CC(=O)Nc2ccc(C)cc2)cc1`, the activity change, negative = inhibition was 11.5%.
As for `COc1ccc(-c2ccc3nnc(SCC(=O)Nc4ccc(NC(C)=O)cc4)n3n2)cc1`, the figure is -1.23%; as for `Cc1ccc(NC(=O)CSc2nc(=O)n(CCN(C)C)c3c2CCCC3)c(C)c1`, -5.63%.
In the case of `CC(CN1CCC(n2nccc2NC(=O)C2CCCC2)CC1)c1ccccc1` (configuration not stated) it was -6.86%; in that of `COc1cc2c(cc1O)[C@H](Cc1ccc(Oc3cc(C[C@@H]4NCCc5cc(OC)c(O)cc54)ccc3O)cc1)NCC2`, -2.77%.
As for `CCCNC(=S)N1CCCC(c2nc3ccccc3[nH]2)C1` (configuration not stated), the figure is -82% (active); as for `CCCOc1ccc(C(=O)CCC(=O)OC(C)C(=O)Nc2ccc(NC(C)=O)cc2)cc1` (configuration not stated), 11.7%; as for `Cc1cc(Cl)ccc1NC(=S)N1CCC(C(N)=O)(N2CCCCC2)CC1`, 1.76%.
Turning to `Cc1cccc(C(=O)NNC(=O)c2cccc([N+](=O)[O-])c2)c1`, the activity change, negative = inhibition was -3.12%.
As for `COc1ccc(/C=C2\SC(=N)N(c3ccc(F)cc3)C2=O)cc1`, the figure is -0.809%; as for `COc1ccc(CCNCC(O)Cn2ccc3ccccc32)cc1OC` (configuration not stated), -87.6% (active).
With `COc1ccc(S(=O)(=O)N2CCCCCC2)cc1C(=O)N(C)Cc1cccc(OC)c1OC`, the activity change, negative = inhibition was -1.36%.
In the case of `O=C(COc1ccccc1Cl)Nc1ccccc1C(=O)NC1CC1` it was 6.98%.
As for `Cc1ccc(S(=O)(=O)CC(=O)Nc2nnc(C)s2)cc1`, the figure is -2.63%; as for `O=C(O)CCn1c(O)c(C=C2N=c3ccccc3=N2)sc1=S`, -52.2% (active); as for `Cc1ccc(S(=O)(=O)N2CCOCC2)cc1C(=O)Nc1ccccc1N1CCCC1`, 3.38%.
As for `CCN(Cc1cc2cc(C)ccc2[nH]c1=O)S(=O)(=O)c1ccccc1`, the figure is -3.14%; as for `S=c1[nH]c(-c2cccs2)cn1-c1ccccc1`, 2.33%; as for `CN(Cc1c(F)cccc1Cl)C(=O)CNC(=O)c1ccc2c(c1)OCO2`, 2.65%.
In the case of `COC(=O)CCCC1=CC2=C(c3ccccc3)C(=O)C(C)(OC(=O)C3CCCC3)C(=O)C2=CN1c1ccc(OC)cc1` (configuration not stated), the activity change, negative = inhibition is -88.7% (active).
In the case of `CCn1ccnc1CN(C)C(=O)c1cc(COc2ccc(-n3cncn3)cc2)on1` it was -9.56%; in that of `CC(C)c1ccc(NC(=O)C2CCCN(S(=O)(=O)c3cccnc3)C2)cc1` (configuration not stated), -2.05%.
In the case of `Cc1cc(C(=O)CSc2nc(N)cc(=O)[nH]2)c(C)n1Cc1ccco1` it was -33.6%; in that of `C/C(=N\Nc1nncc2ccccc12)c1ccc(Cl)c([N+](=O)[O-])c1`, -54.9% (active).
As for `Cc1ccnc(NS(=O)(=O)c2ccc(NC(=O)c3ccc(S(=O)(=O)N(C)C)cc3)cc2)n1`, the figure is 1.75%; as for `Cc1cccc(NC(=O)Nc2ccc(OCc3ccccc3)cc2)n1`, 1.3%; as for `Cn1c(=S)sc2ccc3ccccc3c21`, -1.53%.
With `CN1CCN(S(=O)(=O)c2ccc(Nc3ccc(F)cc3)nc2)CC1`, the activity change, negative = inhibition is -3.3%.
As for `O=C(Nc1cccnc1)c1noc2c1CCCCC2`, the figure is -52.6% (active); as for `Cc1cccc(C(=O)Nc2ccccc2N2CCN(c3ccc(F)cc3)CC2)c1`, -1.05%; as for `Cc1cc(C)c(-c2csc(NC(=O)CCCc3nc4ccccc4c(=O)[nH]3)n2)c(C)c1`, -1.35%.
In the case of `Cc1ccc(C)c(OCCC(=O)Nc2cccc(S(=O)(=O)N3CCCC3)c2)c1`, the activity change, negative = inhibition was 3.66%.
In the case of `Cc1ccc(N2CC(C(=O)N3CCC4(CC3)CC(=O)c3ccccc3O4)CC2=O)cc1C` (configuration not stated) it was -2.92%.
As to `C=CCN1C=C2C(=O)C(C)(OC(=O)CCc3ccccc3)C(=O)C=C2C=C1c1ccc(C#N)cc1` (configuration not stated), the activity change, negative = inhibition is -1.82%.
